# Most compounds without a hit are left out; they make up all but 1.6% or so of the library.
# KCNQ2 inh = inhibitors of rat KCNQ2 potassium channel | CHO-K1 KCNQ2, FluxOR thallium flux, 20 min; active compounds read low | 310,000 tested, 1.1% active | O88943 | B-score at 10 µM;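 active = fluorescence ratio B-score at most minus 3 library SDs, with starting brightness B-score within 2 library SDs, cut at about -5.5 in these data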
# KCNQ2 enhance = enhances the rat KCNQ2 potassium channel. O88943. CHO-K1 KCNQ2, FluxOR thallium flux fluorescence; active compounds read high. B-score at 10 µM. 310,000 tested, 0.54% active;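 active = fluorescence ratio B-score at least 3 SD of library B-scores, with initial fluorescence B-score within 3 of them, cut at about 5.3 in these data; same plate scores as AID 2156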;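 note: B-score of peak minus minimum over baseline fluorescence ratio after K+ and Tl+ stimulus; positive B-score means potentiation of KCNQ2 with more thallium influx and brighter signal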
# Kir21 conf inh = confirmation of mouse Kir2.1 potassium channel inhibitors | shares compounds with KCNQ2 enhance | 2,300 tested, 41% active | Tl flux remaining, % of negative control (active compounds read low), % at 10 µM | Kir2.1-expressing cells, FluxOR thallium flux fluorescence; active compounds read low;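 active = Primary-screen hit whose thallium flux fell at least 3 control SD below untreated wells in both duplicates, with normal baseline fluorescence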;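 note: 0% = blank wells without stimulus and 100% = stimulated no-compound controls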
# Target sequence (P35561 whole entry, looked up): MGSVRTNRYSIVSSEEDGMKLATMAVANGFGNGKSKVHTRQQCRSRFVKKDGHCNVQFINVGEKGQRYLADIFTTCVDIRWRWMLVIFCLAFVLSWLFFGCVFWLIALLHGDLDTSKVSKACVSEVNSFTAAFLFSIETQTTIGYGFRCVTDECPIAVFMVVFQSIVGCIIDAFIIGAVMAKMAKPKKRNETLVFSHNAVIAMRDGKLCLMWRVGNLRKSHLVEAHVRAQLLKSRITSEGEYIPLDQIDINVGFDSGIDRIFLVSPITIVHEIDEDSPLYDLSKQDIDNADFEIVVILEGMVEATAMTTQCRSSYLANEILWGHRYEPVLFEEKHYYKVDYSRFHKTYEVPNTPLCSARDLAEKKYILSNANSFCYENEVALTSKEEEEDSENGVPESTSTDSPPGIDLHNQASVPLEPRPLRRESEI
# HEK293 Tl flux = parental HEK293 activity in Kir2.1 inhibitor counter-screen; shares compounds with KCNQ2 enhance; parental HEK293 cells, FluxOR thallium flux fluorescence; 0% = unstimulated blank wells; FluxOR signal as % of negative control (100 = no effect), % at 10 µM; 2,300 tested, 19% active;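 active = dye signal at least 3 control SD above or below untreated wells in both duplicates, raw fluorescence within 3, either direction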;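 note: percent is based on the flux ratio of peak minus minimum fluorescence over baseline F0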
# CHO-K1 ctr = parental CHO-K1 activity in KCNQ2 potentiator counter-screen; shares compounds with KCNQ2 enhance; parental CHO-K1 cells, FluxOR thallium flux fluorescence; zero = vehicle mean+3SD, 100% = vehicle-minus-blank window; activity increase over 3SD of controls, % at 10 µM; 1,200 tested, 43% active; AID 2282;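 active = signal rise of at least 3 SD above the untreated control mean, in both duplicate wells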;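 note: counter screen of KCNQ2 potentiator hits so any rise reflects channel-independent effects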
# KCNQ1 pot spec = selectivity of KCNQ2 potentiators: effect on human KCNQ1; shares compounds with KCNQ2 enhance; CHO KCNQ1 stable, FluxOR thallium flux fluorescence; beyond 3SD, as % of vehicle-control signal; activation over 3SD threshold, % at 10 µM; 1,200 tested, 28% active; AID 2283;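 active = fluorescence ratio rise of at least 3 SD of vehicle wells above their mean, in both replicate wells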;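 note: 0% = vehicle mean plus 3 SD and 100% = vehicle minus unstimulated blank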
# KCNQ2 pot confirm = rat KCNQ2 channel potentiator confirmation; shares compounds with KCNQ2 enhance; CHO-KCNQ2 cells, FluxOR thallium flux fluorescence; potentiation, less the hit threshold, % at 10 µM; 1,200 tested, 68% active; AID 2287;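 active = fluorescence ratio rising 3 SD or more over the vehicle control mean in both replicates, plus primary screen hit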;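 note: peak minus minimum thallium fluorescence divided by baseline after K/Tl stimulus; 0% = vehicle mean plus 3 SD and 100% = vehicle minus unstimulated blank difference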
# Kir2-1 sel = tests whether KCNQ2 potentiators also affect mouse Kir2.1 | shares compounds with KCNQ2 enhance | HEK293 Kir2.1, FluxOR thallium flux fluorescence | activity over 3SD threshold, % at 10 µM | 1,200 tested, 2% active | AID 2345;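 active = fluorescence ratio rise of at least 3 SD above the vehicle-control mean, seen in both replicates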;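 note: 0% = vehicle mean plus 3 SD and 100% = vehicle minus no-stimulus blank window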
# KCNQ2 W236L MoA = rat KCNQ2 W236L mutant potentiation by KCNQ2 potentiators | shares compounds with KCNQ2 enhance | CHO KCNQ2-W236L, automated patch clamp current | current increase over 3SD of negative controls (%), active compounds read high, % at 25 µM | 940 tested, 10% active;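 active = current increase at least 3 SD of the untreated controls above them in both duplicate recordings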
# An asterisk follows results filed as active; i = inactive; nt = no result given.
SMILES,KCNQ2 inh,KCNQ2 enhance,Kir21 conf inh,HEK293 Tl flux,others
CN1CCN(C2=C(Cl)C(=O)N(C3CCCCC3)C2=O)CC1,i,nt,nt,nt,
COc1ccc(-n2nnnc2-c2ccc(S(C)(=O)=O)cc2Cl)cc1,i,nt,nt,nt,
O=C(CC1CCC1)Nc1cccc2c([N+](=O)[O-])cccc12,i,9.58*,i,i,CHO-K1 ctr=-1.2;KCNQ1 pot spec=56.0*;KCNQ2 pot confirm=34.7*;Kir2-1 sel=-39.1;KCNQ2 W236L MoA=i
CC(C)n1c(O)c(N=Nc2ccc(Cl)c(C(=O)O)c2)c2ccccc21,i,7.51*,i,i,CHO-K1 ctr=78.3*;KCNQ1 pot spec=29.3*;KCNQ2 pot confirm=23.0*;Kir2-1 sel=-32.0;KCNQ2 W236L MoA=49.5%*
O=C(c1cccc(Cl)c1)N1CCN(Cc2ccc3c(c2)OCO3)CC1,i,nt,nt,nt,
Brc1cccc(CN2CCCCCC2)c1,i,0.57,nt,nt,
Cc1ccccc1C(=O)c1cccn1CC(=O)NCC(C)c1ccccc1 (configuration not stated),i,0.69,65.5%*,i,
CCCCC(O)(c1ccc(OC)cc1)C(CN1CCOCC1)c1ccccc1 (configuration not stated),i,0.75,nt,nt,
Cc1ccc(C(=O)NNC(=S)NC(=O)c2ccccc2)cc1,i,1.1,i,i,
O=C(Nc1cc(Cl)ccc1N1CCOCC1)c1cc2ccccc2o1,i,nt,nt,nt,
CCCc1cc(=O)oc2cc(C)cc(OC(C)C(=O)N[C@@H](Cc3c[nH]c4ccccc34)C(=O)O)c12 (some centres not stated),i,9.69*,i,i,CHO-K1 ctr=2.7*;KCNQ1 pot spec=-20.9;KCNQ2 pot confirm=-25.1;Kir2-1 sel=-32.0
Cc1ccc(CN2CCN(/N=C/C=C/c3ccccc3[N+](=O)[O-])CC2)cc1,i,nt,nt,nt,
COC(=O)c1ccc2c(=O)n(Cc3ccc(C(=O)NCCCN4CCC(C)CC4)cc3)c(=S)[nH]c2c1,i,1.24,nt,nt,
O=C(COC(=O)Cc1c[nH]c2ccccc12)NC1CCCCC1,i,0.06,42.0%*,i,
CCOCCCNc1ncnc2c1[nH]c1ccccc12,i,1.49,nt,nt,
C/C(=N\O)C(=O)C(CN1CCCCC1)CN1CCCCC1,i,6.04*,i,i,CHO-K1 ctr=-6.4;KCNQ1 pot spec=35.4*;KCNQ2 pot confirm=-2.4;Kir2-1 sel=-31.2
COc1ccc(CC(=O)N2CCN=C2SCc2cccc([N+](=O)[O-])c2)cc1,i,0.01,nt,nt,
Cn1cc(S(=O)(=O)N2CCOCC2)cc1C(=O)NCc1ccccc1Cl,i,nt,nt,nt,
COC(=O)c1ccc(C(=O)OC)c(NC(=O)COC(=O)CCOc2ccc(C)cc2)c1,i,0.56,nt,nt,
Cc1ccc(C(=O)NCC(=O)OC(C)C(=O)NC2CCCc3ccccc32)cc1 (configuration not stated),i,nt,nt,nt,
O=C(Cc1ccccc1)Nc1ccc2c(c1)CCC2,i,6.46*,i,i,CHO-K1 ctr=16.7*;KCNQ1 pot spec=-16.6;KCNQ2 pot confirm=80.6*;Kir2-1 sel=-31.1;KCNQ2 W236L MoA=i
O=C(Nc1nc(-c2ccccc2)c(-c2ccccc2)o1)c1ccc(F)cc1,i,4.25,i,150.0%*,
O=C(Nc1cc(Cl)ccc1N1CCCCC1)c1cccs1,i,nt,nt,nt,
CC1(C)Cc2cccc(OCC(=O)Nc3cc(C(F)(F)F)ccc3N3CCOCC3)c2O1,i,0.08,nt,nt,
Cc1cc(C)c2nc(C)cc(N/N=C/c3ccc(O)cc3)c2c1,-8.07*,-8.07,i,i,
SMILES,KCNQ2 inh,KCNQ2 enhance,Kir21 conf inh,HEK293 Tl flux,others
CN1C2CCC1CC(NS(=O)(=O)c1ccc(C#N)cc1)C2 (configuration not stated),i,nt,nt,nt,
C[C@H]1[C@H](C)CC[C@]2(C(=O)O)CC[C@]3(C)C(=CC[C@@H]4[C@@]5(C)C[C@@H](O)[C@H](O)C(C)(C)[C@@H]5CC[C@]43C)[C@H]12,i,0.58,nt,nt,
Cc1cc(S(=O)(=O)c2ccc([N+](=O)[O-])cn2)ccc1Br,i,nt,nt,nt,
CC(Oc1ccc(Cl)cc1)c1ccnn1S(=O)(=O)c1ccc(Cl)cc1 (configuration not stated),i,nt,nt,nt,
CCOC(=O)c1c(NS(=O)(=O)Cc2ccccc2)sc2c1CCCC2,i,nt,i,337.5%*,
O=C(/C=C/c1ccccc1O)c1ccco1,i,nt,nt,nt,
CNC(=O)c1nnsc1S(=O)(=O)c1ccc(Cl)cc1,-7.12*,-7.12,i,i,
OC(CNCCc1ccc(Cl)cc1)COc1cc(Cl)ccc1Cl (configuration not stated),i,nt,24.0%*,121.5%*,
CC(C)c1ccc(NC(=O)C(c2ccccc2)N(C)C(=O)c2cnccn2)cc1 (configuration not stated),i,0.26,nt,nt,
CC(C)c1ccc(OCC(=O)Nc2c3c(nn2C(C)(C)C)CS(=O)(=O)C3)cc1,i,0.91,nt,nt,
Cc1occc1C(=O)NNC(=O)COc1ccc(Br)cc1Br,i,nt,nt,nt,
Cc1ccc(-c2nc3cnccn3c2Nc2ccc3c(c2)OCO3)cc1,i,nt,nt,nt,
CSc1ccc(C(=O)NC2CCSc3ccccc32)cc1 (configuration not stated),i,nt,nt,nt,
CSc1ccccc1NC(=O)CSc1n[nH]c(N)n1,i,nt,nt,nt,
O=C1Nc2ccccc2C1C(C[N+](=O)[O-])c1ccccc1 (configuration not stated),i,nt,nt,nt,
Oc1c(Br)cc(Br)cc1C=Nc1ccc2[nH]ncc2c1,i,14.1*,i,i,CHO-K1 ctr=11.3*;KCNQ1 pot spec=-21.6;KCNQ2 pot confirm=19.7*;Kir2-1 sel=-33.5;KCNQ2 W236L MoA=10.3%*
N#Cc1c(NC(=O)c2cccc(S(=O)(=O)Nc3ccc(C(=O)O)cc3)c2)sc2c1CCCC2,i,4.47,nt,nt,
CSc1nsc(NC(=O)OCc2ccc(Cl)cc2)n1,i,5.85*,i,i,CHO-K1 ctr=88.9*;KCNQ1 pot spec=-21.8;KCNQ2 pot confirm=-17.5;Kir2-1 sel=-19.6
O=C(COC(=O)Cc1n[nH]c(=O)c2ccccc12)Nc1ccc(Cl)cc1F,i,nt,nt,nt,
CC1CCCCC1NC(=S)NC(=O)c1cccs1 (configuration not stated),i,8.39*,i,187.5%*,CHO-K1 ctr=43.9*;KCNQ1 pot spec=22.7*;KCNQ2 pot confirm=14.9*;Kir2-1 sel=-24.5;KCNQ2 W236L MoA=i
N#Cc1c(C(F)(F)F)cc(-c2ccc(Cl)cc2)[nH]c1=O,i,6.47*,i,i,CHO-K1 ctr=0.0*;KCNQ1 pot spec=-12.3;KCNQ2 pot confirm=10.8*;Kir2-1 sel=-38.4;KCNQ2 W236L MoA=i
O=C(O)c1cnc(-c2ccccc2)nc1Oc1ccccc1,i,nt,nt,nt,
O=C(Nc1cccnc1)c1ccc(-c2cc(Cl)ccc2Cl)o1,i,0.02,nt,nt,
CCOc1ccc(N2C(=O)C3=C(C(c4ccc(Cl)cc4)=NCCN3)C2c2cccnc2)cc1 (configuration not stated),i,nt,nt,nt,
CC1CCN(CCCOc2ccc(Br)cc2Cl)CC1,i,nt,38.5%*,i,
COc1cc(/C=C2\C(=O)ON=C2c2ccccc2)cc(Br)c1O,i,1.96,i,51.0%*,
O=C(CN1C(=O)c2ccccc2S1(=O)=O)NCCSCc1c(F)cccc1Cl,i,nt,nt,nt,
Cc1ccc(C2C(C#N)=C(N)SC(N)=C2C#N)o1,i,0.54,nt,nt,

# High-throughput results deposited in PubChem BioAssay by Johns Hopkins Ion Channel Center.
